Compound activity as filed in PubChem BioAssay.
Sampled rows, rich in hits. Any-hit rate of the full collection: about 6.8%.
Fluor 339 460: intrinsic fluorescence of library compounds, ex339/em460 – biochemical, MLSMR library, data from DPM-DC assay, artefact control, profiling panel. compound autofluorescence, ex339/em460 nm, NADH buffer; hits give high values; 1 = no-compound wells, NADH background. fluorescence fold increase at 10 µM. 65,000 compounds, 5.5% hits;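 active = at 10 µM, mean starting fluorescence two-fold or more over control wells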;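 also: signal is the first read of a kinetic run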
Spn PMK inh: inhibitors of Streptococcus pneumoniae phosphomevalonate kinase; purified PMK, PK/LDH-coupled NADH absorbance 340 nm; inhibition, % at 10 µM; 65,000 compounds, 0.49% hits; AID 539;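 active = top-ranked compounds by inhibition in the single 10 µM screen, taking a fixed number of the strongest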;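 also: 0% = full reaction with DMSO carrier and 100% = background rate without enzyme reaction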
Spn DPM-DC inh: S. pneumoniae DPM-DC inhibition; calls only at 10 µM; 65,000 compounds, 0.49% hits; purified DPM-DC, PK/LDH coupled NADH fluorescence;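 active = the 320 compounds with the highest percent inhibition in the single-dose primary screen, excluding strongly autofluorescent ones, cut at about 32% in these data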;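 also: kinetic rate of NADH fluorescence loss reporting ADP formed by the decarboxylase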
MK inhibit: blocks S. pneumoniae mevalonate kinase | inhibition, % at 10 µM | AID 555 | 65,000 compounds, 0.48% hits | purified MK, PK/LDH-coupled NADH absorbance 340 nm;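 active = ranked among the strongest by inhibition in the single 10 µM screen, a fixed top-ranked set picked for dose follow-up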
A340 absorber: compounds absorbing at 340 nm; AID 708; compound absorbance at 340 nm, fold over control; fold change at 10 µM; 65,000 tested, under 10 active;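 active = at 10 µM dose, initial 340 nm absorbance at least 2 fold that of control wells; inactive = change under 2 fold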;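 also: initial absorbance extrapolated from kinetic A340 decline of NADH oxidation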
NADH enzymes: inhibitors of enzymes used to reach an NAD/NADH endpoint. 65,000 compounds, 0.02% hits. IC50, µM (highest dose often 10 µM), for inactives: at the top dose inhibition. coupled PK/LDH NADH assays, four targets;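 active = single-dose screening hits from any of four coupled enzyme assays that gave an IC50 when retested across doses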;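 also: the DPM-DC format reads NADH fluorescence rather than 340 nm absorbance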
Starred values were filed as active, the others as inactive; i = inactive; . = no result given; + = active, no number.

SMILES	Fluor 339 460	Spn PMK inh	Spn DPM-DC inh	MK inhibit	A340 absorber	NADH enzymes
Cc1cc(-c2ccc(Cl)cc2)n2nc(N)nc2n1	3.62*	0.0	.	4.0	1.07	2.0%
O=C1C2=C(SCCS2)C(=O)N1CCCO	1.06	12.0	i	9.0	1.03	11.0%
CC(C)Cc1nc(N2CCN(C(=O)c3ccco3)CC2)c(C#N)c2c1CCC2	1.68	0.0	i	10.0	1	5.0%
COc1ccc(-c2[nH]c(-c3cccc(OC)c3)nc2SCC(=O)NCc2ccco2)cc1	1.71	17.0	i	4.0	0.99	6.0%
Cc1cccn2c(=O)c3cc(C#N)c(=NC(=O)c4ccc5c(c4)OCO5)n(CC(C)C)c3nc12	2.5*	11.0	+	11.0	1.03	19.0%
N#Cc1nc(-c2cccs2)oc1NCc1ccccc1Cl	2.37*	6.0	.	2.0	1.03	4.0%
N#Cc1sc2nc(-c3ccccc3)cc(-c3ccco3)c2c1N	1.32	8.0	i	10.0	1.06	6.0%
C=CCNC(=O)C1CCCN(S(C)(=O)=O)C1 (centres undefined)	1.07	28.0*	i	0.0	1.04	9.0%
Cn1c(/N=C/c2c(O)ccc3ccccc23)nc2ccccc21	1.13	7.0	i	10.0	1.08	6.0%
COc1cc2c(OC)cccc2cc1C(=O)O	2.92*	0.0	.	8.0	1	2.0%
CCOc1cc2[nH]c(=O)n(CC3CCC(C(=O)NCCC(C)C)CC3)c(=O)c2cc1OCC (centres undefined)	1.43	1.0	i	3.0	1.05	1.0%
CC1(C)Cc2c(c(N3CCOCC3)nc3sc(-c4ccc(C(=O)O)o4)c(N)c23)CO1	3.84*	9.0	.	7.0	1.26	8.0%
O=C(Nc1ccc2c(c1)oc1ccccc12)c1ccc2c(c1)OCO2	1.91	9.0	i	11.0	1.08	13.0%
CCc1cc2c(C)cc(=O)oc2cc1OC(=O)C1CCCN1C(=O)OC(C)(C)C (centres undefined)	4.89*	11.0	.	10.0	1	11.0%
COc1ccc(-c2ccc(-c3noc(-c4cccs4)n3)c(OC)n2)cc1	3*	1.0	.	6.0	1.04	2.0%
C(=N\C(/N=C/c1ccco1)c1ccco1)/c1ccco1	2.05*	0.0	i	0.0	1.03	3.0%
COc1cccc(C2=CC(c3ccc(N(C)C)cc3)n3ncnc3N2)c1 (centres undefined)	2.08*	8.0	i	13.0	1.09	10.0%
COc1cc(CN(C)CC(=O)c2[nH]c(C)c(C(C)=O)c2C)ccc1OC(F)F	0.99	3.0	i	0.0	0.99	1.0%
COc1ccc2c(c1)c1ncn(Cc3ccco3)c(=O)c1n2C	3.73*	9.0	.	7.0	1.04	8.0%
CCSc1nc(N2CCOCC2)c2c(c1C#N)CCCC2	1.12	4.0	i	7.0	0.99	7.0%
C=CCn1c(=N)c(C(=O)NCCCOC)cc2c(=O)n3ccccc3nc21	3.72*	18.0	.	10.0	1	14.0%
CCCCCCNC(=O)c1c(N)n(/N=C/c2ccco2)c2nc3ccccc3nc12	2.97*	10.0	.	11.0	1.12	5.0%
CCOC(=O)c1c(-c2ccccc2)oc2ccc(O)c(CN3CCOCC3)c12	1.22	0.0	i	16.0	1.14	7.0%
O=C(c1ccc(N2CCOCC2)nc1)N1CCOCC1	1.1	7.0	i	0.0	1.02	2.0%
O=C(C(c1ccccc1)c1ccccc1)N1CCN(Cc2ccccn2)CC1	1.04	2.0	i	52.0*	1.06	6.0%
SMILES	Fluor 339 460	Spn PMK inh	Spn DPM-DC inh	MK inhibit	A340 absorber	NADH enzymes
COc1cc2c(cc1OC)-c1cc(NC3CCCCC3)nc(=O)n1CC2	1.72	7.0	i	13.0	1.11	7.0%
O=C(CCn1c(=O)c2ccccc2n(Cc2cccnc2)c1=O)NCc1ccc2c(c1)OCO2	1.11	15.0	i	0.0	1.01	5.0%
Cc1cccc2c(=O)c(C(=O)N3CCCCCC3)c[nH]c12	0.99	20.0	i	0.0	0.95	7.0%
CCOC(=O)c1cc(-c2ccncc2)nc2c1c(C)nn2C	5.06*	19.0	.	4.0	1.04	12.0%
CCCc1cc(=O)oc2cc(C)c(CN3CCCC3)c(O)c12	1.2	1.0	i	6.0	1.09	2.0%
O=C(CC1Nc2ccccc2NC1=O)NC1CCCCC1 (centres undefined)	2.05*	15.0	i	6.0	1.04	16.0%
CCOC(=O)N1CCC(NC(=O)c2ccc3c(c2)sc2nc(-c4ccc(OC)cc4)cn23)CC1	3.55*	9.0	i	11.0	1.02	7.0%
CC1CCN(S(=O)(=O)c2ccc(Br)s2)CC1	1.03	1.0	i	9.0	0.99	4.0%
CCN1C(=O)c2cccc3c(S(=O)(=O)Nc4ccccc4OC)ccc1c23	1.19	5.0	i	1.0	1.07	4.0%
COc1ccccc1CNC(=O)COc1ccccc1OC	1.1	3.0	i	6.0	1	4.0%
CC1(C)Cc2c(sc3nc(SCC#N)n(C4CCCCC4)c(=O)c23)CO1	1.04	0.0	i	8.0	1.04	3.0%
COc1ccc(-c2cc3nc(C)c(CCC(=O)N4CCCCC4)c(C)n3n2)c(OC)c1	1.98	40.0*	i	0.0	1.06	21.0%
CC1CC(=O)N(Cc2ccccc2)c2ccccc2N1C=O (centres undefined)	0.93	11.0	i	5.0	1.01	6.0%
COc1ccc(-c2nc(N3CCOCC3)nc3nn4c(C)c(CCC(=O)O)c(C)nc4c23)cc1	4.99*	14.0	.	0.0	1.08	7.0%
CC1(C)CC(=O)C2=C(C1)N(CCN1CCOCC1)C1=C(C(=O)CC(C)(C)C1)C2c1cccc(F)c1	4.76*	3.0	.	2.0	1	3.0%
CC(=O)NCCc1ccc(S(=O)(=O)N2CCOCC2)cc1	1.13	3.0	i	0.0	1.02	1.0%
NC(=O)c1c(C(F)(F)F)cc(-c2ccccc2)nc1NCCO	3.74*	9.0	.	7.0	1.09	8.0%
CCC(Sc1nccn1C)C(=O)Nc1cccc2ccccc12 (centres undefined)	1.08	41.0*	i	1.0	0.99	14.0%
c1ccc(N2CCN(c3nc(NCc4ccco4)c4ccccc4n3)CC2)cc1	1.63	0.0	i	3.0	1.04	1.0%
Cc1nn(-c2ccccc2)c2sc(C(=O)OCn3nnc4ccccc4c3=O)cc12	1.13	3.0	i	0.0	1.04	1.0%
O=C(NCCCN1CCOCC1)c1ccc(S(=O)(=O)N2CCOCC2)cc1	1.06	7.0	i	11.0	1.03	6.0%
CC(C(=O)Nc1nccs1)N1C(=O)C2CC=CCC2C1=O (centres undefined)	1.07	18.0	i	0.0	0.96	6.0%
Cc1cccn2c(=O)c3cc(C(=O)NC4CCCC4)c(=N)n(C4CCCC4)c3nc12	2.35*	0.0	.	6.0	1.02	2.0%
